From PubChem BioAssay (EPA / NIEHS)
Values joined by “and” are separate entries in the source; they are usually repeats but may differ in a detail not shown here. Identical values can stand only once. Results filed as inconclusive are left out. Active and inactive are the calls of the source. How the source made its calls: active means hit-call score of the fitted dose curve at least 0.9, where 1 is the maximum; inconclusive means response in the unintended direction; inactive means score below 0.9.

Tests used:
[1] = molecular target: Luciferin 4-monooxygenase (Photinus pyralis) (UniProt P08659); experiment: CCTE_Simmons_QuantiLum_inhib_2: CCTE's Firefly Luciferase Inhibition Assay, Simmons Lab (AID 2283767);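 on AC50: potency for inhibitors that lower luciferase luminescence relative to DMSO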
In short: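 First, 5 ng purified luciferase in phosphate buffer with BSA is dispensed per well. Next, test chemicals (5 nM to 87.5 uM final, 0.5% DMSO) are added and incubated 30 min at 37C in darkness. Finally, luciferin reagent is injected and luminescence read kinetically.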

[2] = ACEA_AR_antagonist_AUC_viability: ACEA Biosciences xCELLigence Real-Time Cell Analysis on Androgen Receptor Antagonism for Viability (AID 2283776);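 further: 22Rv1 human prostate cancer cells growing on impedance electrode plates; area under impedance growth curve at 80 h after dosing as viability; hits lower the growth signal relative to DMSO meaning cytotoxicity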
In short: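 Viability endpoint from label-free cell-index monitoring: 22Rv1 cultures treated with an eight-point 1:4 dilution series starting at 100 uM final, AUC at 80 h fitted against DMSO.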

[3] = ACEA_AR_agonist_AUC_viability: ACEA Biosciences xCELLigence Real-Time Cell Analysis on Androgen Receptor Agonism for Viability (AID 2283775);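 on AC50: viability read 80 hours after compound addition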
In short: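 22Rv1 cells; impedance growth kinetics; 8-pt 1:4 dilutions from 100 uM top final, ≤0.5% DMSO; n = 2; 80 h read; AUC viability, loss-of-signal vs DMSO.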

[4] = tested on: chicken Androgen Receptor (AR), gene 422165; experiment: ATG_chAR_XSP1: Attagene TRANS-FACTORIAL Multi-Species (XSP1) HepG2 Assay for chicken Androgen Receptor (AR) (AID 2283768)
In short: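 Reporter mRNA read by RT-PCR with fluorescent labelling and capillary electrophoresis 24 h after chemical dosing of transiently transfected HepG2 cells. Chicken AR-Gal4 chimera, partially stimulated with 3 nM 6-alpha-fluorotestosterone; activity fitted upward relative to DMSO.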

[5] = molecular target: zebrafish Estrogen Receptor (ESR1), esr1 (gene 259252) (UniProt P57717); experiment: ATG_zfER1_XSP1: Attagene TRANS-FACTORIAL Multi-Species (XSP1) HepG2 Assay for zebrafish Estrogen Receptor (ESR1) (AID 2283772)
In short: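 Transfect HepG2 with GAL4-UAS multi-reporter constructs; treat 24 h (medium carries 3 nM 6-alpha-fluorotestosterone); extract RNA, reverse-transcribe, PCR-amplify, FAM-label, digest with HpaI; resolve by capillary electrophoresis and compare against DMSO baseline.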

[6] = tested on: zebrafish Estrogen Receptor (ESR2B), gene 317733; experiment: ATG_zfER2b_XSP1: Attagene TRANS-FACTORIAL Multi-Species (XSP1) HepG2 Assay for zebrafish Estrogen Receptor (ESR2B) (AID 2283773)
In short: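 Multiplexed TRANS format in transfected HepG2 liver cells, chimeric NR-Gal4 from zebrafish ESR2B. 24 h dosing; medium contains 3 nM 6-alpha-fluorotestosterone. mRNA induction by RT-PCR/CE, positive direction vs DMSO.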

[7] = tested on: frog Estrogen Receptor (ESR2), gene 100174814; experiment: ATG_frER2_XSP1: Attagene TRANS-FACTORIAL Multi-Species (XSP1) HepG2 Assay for frog Estrogen Receptor (ESR2) (AID 2283774)
In short: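 HepG2, transient MRTU transfection (GAL4-UAS reporters, exogenous NR-Gal4 chimeras); 24 h compound exposure; 3 nM 6α-fluorotestosterone co-added; total RNA → RT-PCR → 6-FAM primer extension → HpaI → CE. Positive direction vs DMSO.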

[8] = tested on: frog Estrogen Receptor (ESR1), gene 398734; experiment: ATG_frER1_XSP1: Attagene TRANS-FACTORIAL Multi-Species (XSP1) HepG2 Assay for frog Estrogen Receptor (ESR1) (AID 2283777)
In short: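 Transient MRTU transfection, HepG2 (human liver); 24 h dosing, 3 nM 6α-fluorotestosterone co-added; RNA → RT-PCR → 6-FAM labeling → CE; upward activity vs DMSO.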

[9] = tested on: zebrafish Estrogen Receptor (ESR2A), gene 317734; experiment: ATG_zfER2a_XSP1: Attagene TRANS-FACTORIAL Multi-Species (XSP1) HepG2 Assay for zebrafish Estrogen Receptor (ESR2A) (AID 2283778)
In short: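 Transient transfection of HepG2 (human liver) with MRTU constructs; chemical dosing for 24 h; medium contained 3 nM 6-alpha-fluorotestosterone to partly stimulate AR. RT-PCR/CE fluorescence of reporter transcripts; positive direction vs DMSO.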

[10] = molecular target: chicken Estrogen Receptor (ESR1), ESR1 (gene 396099) (UniProt P06212); experiment: ATG_chERa_XSP1: Attagene TRANS-FACTORIAL Multi-Species (XSP1) HepG2 Assay for chicken Estrogen Receptor (ESR1) (AID 2283779)
In short: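 Read-out: fluorescent reporter mRNA fragments resolved by capillary electrophoresis after RT-PCR and HpaI digestion. Transfected HepG2 cells carried chimeric NR-Gal4 constructs, were dosed 24 h with 3 nM 6-alpha-fluorotestosterone added, and activity was fitted upward relative to DMSO.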

[11] = molecular target: Estrogen receptor (Homo sapiens) (UniProt P03372); experiment: ATG_hERa_XSP1: Attagene TRANS-FACTORIAL Multi-Species (XSP1) HepG2 Assay for human Estrogen Receptor (ESR1) (AID 2283780)
In short: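 Reporter transcripts from multiplexed GAL4-UAS units driven by NR-Gal4 chimeras in transiently transfected HepG2 were measured by RT-PCR with capillary electrophoresis 24 h post-dose, with 3 nM 6-alpha-fluorotestosterone present; gain-of-signal relative to DMSO.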

[12] = ArunA_CellTiter_hNP: Viability Assessment in the ArunA Biomedical's Oris Neural Crest (hNC) Cell Migration Assay (AID 2283753)
In short: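 Viability read with CellTiter 96 Aqueous One after 72 h chemical exposure of human hNP1 neuroprogenitors, which were plated on Matrigel in LIF/bFGF medium 16 h beforehand. Endpoint fitted in positive direction relative to DMSO.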

[13] = ArunA_Migration_hNP: ArunA Biomedical's Oris Neuroprogenitor (hNP) Cell Migration Assay (AID 2283754)
In short: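 Readout is calcein-AM fluorescence (ex494/em517) of cells migrating into the detection zone, relative to DMSO. hNP1 cells (H9-derived) grown on Matrigel behind stoppers 16 h, then stoppers pulled and chemical applied 72 h; cytochalasin D as control.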

[14] = ArunA_Migration_hNC: ArunA Biomedical's Oris Neural Crest (hNC) Cell Migration Assay (AID 2283755)
In short: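 Calcein-AM fluorescence (ex494 nm/em 517 nm) in the stopper-defined detection zone quantifies migration of hNC cells after 72 h chemical exposure; 60,000 cells/well plated on Matrigel with LIF and bFGF, 16 h pre-incubation. DMSO baseline.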

[15] = ArunA_NOG_NucleusCount: ArunA Biomedical's Neurite Outgrowth (NOG) Assay for Nucleus Count (AID 2283756)
In short: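 Viable neuron count, from Hoechst nuclei passing size and intensity gates, imaged at 20x on differentiated H9-derived human neurons. Exposure lasted 48 h from seeding; activity was scored relative to DMSO.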

[16] = ArunA_NOG_BranchPointsPerNeurite: ArunA Biomedical's Neurite Outgrowth (NOG) Assay for Branch Points Per Neurite (AID 2283759)
In short: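 Automated image analysis traced neurites (processes >10 um) from valid cell bodies after Hoechst and βIII-tubulin staining. hNN cells from H9 embryonic stem cells, 48 h exposure. Fitted bidirectionally against DMSO.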

Sequence of Luciferin 4-monooxygenase (Photinus pyralis) (P08659 whole entry, looked up): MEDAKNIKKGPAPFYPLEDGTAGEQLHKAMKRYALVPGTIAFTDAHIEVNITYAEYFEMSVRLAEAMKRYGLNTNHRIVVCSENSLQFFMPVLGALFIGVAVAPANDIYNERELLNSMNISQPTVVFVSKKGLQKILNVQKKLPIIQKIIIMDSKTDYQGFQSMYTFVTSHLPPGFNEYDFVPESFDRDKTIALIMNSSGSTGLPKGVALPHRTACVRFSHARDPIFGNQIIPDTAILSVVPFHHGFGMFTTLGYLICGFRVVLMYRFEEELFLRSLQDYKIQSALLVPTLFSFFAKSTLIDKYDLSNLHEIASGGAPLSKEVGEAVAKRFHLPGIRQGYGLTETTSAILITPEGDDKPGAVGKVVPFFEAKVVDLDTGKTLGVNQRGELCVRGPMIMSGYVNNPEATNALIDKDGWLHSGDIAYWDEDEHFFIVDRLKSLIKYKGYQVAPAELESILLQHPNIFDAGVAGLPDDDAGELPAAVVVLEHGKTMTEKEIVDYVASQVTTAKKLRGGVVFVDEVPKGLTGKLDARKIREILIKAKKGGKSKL
Sequence of Estrogen receptor (Homo sapiens) (P03372 whole entry, looked up, the tested form may be a part): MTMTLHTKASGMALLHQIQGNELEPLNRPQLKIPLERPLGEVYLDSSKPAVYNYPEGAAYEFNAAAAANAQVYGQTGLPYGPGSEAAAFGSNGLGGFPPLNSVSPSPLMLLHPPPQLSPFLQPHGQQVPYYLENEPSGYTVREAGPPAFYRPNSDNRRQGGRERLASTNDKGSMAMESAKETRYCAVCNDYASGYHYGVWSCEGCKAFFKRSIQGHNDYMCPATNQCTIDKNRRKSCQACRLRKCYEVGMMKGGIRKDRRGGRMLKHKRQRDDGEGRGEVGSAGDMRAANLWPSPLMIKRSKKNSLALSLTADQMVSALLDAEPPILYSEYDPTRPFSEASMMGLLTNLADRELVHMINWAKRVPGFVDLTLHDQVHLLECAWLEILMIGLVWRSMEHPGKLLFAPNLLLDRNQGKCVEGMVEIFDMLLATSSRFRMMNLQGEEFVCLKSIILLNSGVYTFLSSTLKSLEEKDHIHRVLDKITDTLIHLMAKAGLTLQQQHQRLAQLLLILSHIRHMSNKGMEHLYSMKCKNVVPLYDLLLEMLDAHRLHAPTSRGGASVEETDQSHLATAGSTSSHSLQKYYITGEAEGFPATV
Sequence of chicken Estrogen Receptor (ESR1), ESR1 (gene 396099) (P06212 whole entry, looked up, the tested form may be a part): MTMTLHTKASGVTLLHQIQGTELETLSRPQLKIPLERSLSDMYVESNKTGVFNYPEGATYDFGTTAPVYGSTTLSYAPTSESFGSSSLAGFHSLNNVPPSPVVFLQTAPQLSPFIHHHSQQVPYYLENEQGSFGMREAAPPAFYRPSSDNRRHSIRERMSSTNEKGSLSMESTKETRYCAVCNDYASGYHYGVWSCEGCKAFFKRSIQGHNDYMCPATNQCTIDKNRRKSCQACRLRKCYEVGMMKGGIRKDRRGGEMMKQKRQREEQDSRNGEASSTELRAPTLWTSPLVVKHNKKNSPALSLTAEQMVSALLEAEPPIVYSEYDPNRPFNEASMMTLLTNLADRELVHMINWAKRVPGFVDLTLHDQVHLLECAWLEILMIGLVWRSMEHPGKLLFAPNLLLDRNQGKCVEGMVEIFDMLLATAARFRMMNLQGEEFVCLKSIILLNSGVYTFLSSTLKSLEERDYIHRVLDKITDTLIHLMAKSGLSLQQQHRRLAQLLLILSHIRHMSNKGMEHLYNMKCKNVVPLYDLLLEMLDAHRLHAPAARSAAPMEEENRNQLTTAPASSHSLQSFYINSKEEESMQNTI
Sequence of zebrafish Estrogen Receptor (ESR1), esr1 (gene 259252) (P57717 whole entry, looked up, the tested form may be a part): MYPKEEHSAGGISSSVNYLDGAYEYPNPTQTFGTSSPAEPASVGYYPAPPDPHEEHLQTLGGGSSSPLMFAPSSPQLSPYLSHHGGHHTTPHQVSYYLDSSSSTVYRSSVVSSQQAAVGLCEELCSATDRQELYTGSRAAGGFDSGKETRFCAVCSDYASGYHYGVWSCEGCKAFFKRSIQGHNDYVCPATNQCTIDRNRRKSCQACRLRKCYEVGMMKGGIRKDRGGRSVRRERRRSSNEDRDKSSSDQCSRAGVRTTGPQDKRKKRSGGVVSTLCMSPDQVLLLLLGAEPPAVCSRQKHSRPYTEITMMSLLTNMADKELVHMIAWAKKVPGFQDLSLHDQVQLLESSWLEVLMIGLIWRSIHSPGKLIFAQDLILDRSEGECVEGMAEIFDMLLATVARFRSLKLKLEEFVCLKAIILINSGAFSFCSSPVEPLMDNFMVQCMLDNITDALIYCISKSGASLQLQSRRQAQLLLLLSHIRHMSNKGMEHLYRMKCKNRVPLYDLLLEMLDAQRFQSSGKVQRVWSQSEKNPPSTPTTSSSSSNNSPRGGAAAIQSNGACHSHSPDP

CCCOC(=O)c1cc(O)c(O)c(O)c1
outcome [1]: inactive
AC50 [2]: 31.4 µM (active)

CCOC(=O)O[C@H](C)OC(=O)c1ccc2c(c1)cc(C(=O)NC1CCN(C(C)C)CC1)n2Cc1cc(-c2ccc(Cl)s2)on1
outcome [1]: inactive
AC50 [3]: 10.3 µM (active)
AC50 [2]: 4.55 µM (active)

Cc1c2ccccc2c(C)c2c1ccc1ccccc12
outcome [1]: inactive
AC50 [4]: 8.7 µM (active)
AC50 [5]: 9.59 µM (active)
AC50 [6]: 16.9 µM (active)
AC50 [7]: 9 µM (active)
AC50 [3]: 50 µM (active)
AC50 [2]: 41.1 µM (active)
AC50 [8]: 5.91 µM (active)
AC50 [9]: 15.7 µM (active)
AC50 [10]: 5.86 µM (active)
AC50 [11]: 3.92 µM (active)

O=C1CCC(C2CCCCC2)CC1
AC50 [1]: 3.38 µM (active)
AC50 [2]: 74.1 µM (active)

CCCCCCCCOC(=O)c1cc(O)c(O)c(O)c1
AC50 [12]: 6.65 µM (active) and 541 nM (active)
AC50 [13]: 1.02 µM (active) and 675 nM (active)
AC50 [14]: 120 nM (active) and 452 nM (active)
outcome [15]: inactive
outcome [16]: inactive
AC50 [1]: 31.5 µM (active)
AC50 [2]: 13.5 µM (active)

Cc1oc2c(NC(=O)c3c(Cl)cccc3Cl)cccc2c1C(C)(C)O
AC50 [3]: 22.8 µM (active)
AC50 [2]: 20.3 µM (active)

CO[C@H]1/C=C/O[C@@]2(C)Oc3c(C)c(O)c4c(O)c(c(/C=N/N5CCN(C)CC5)c(O)c4c3C2=O)NC(=O)/C(C)=C\C=C\[C@H](C)[C@H](O)[C@@H](C)[C@@H](O)[C@@H](C)[C@H](OC(C)=O)[C@@H]1C
AC50 [1]: 22.6 µM (active)

O=c1ccc2ccccc2o1
outcome [3]: inactive
outcome [2]: inactive
